Experimental findings from PubChem BioAssay AID902 (National Center for Advancing Translational Sciences (NCATS), 2007) are described below.

About 1,900 (1.5%) of roughly 130,000 compounds were called active. Where a call stands in place of a potency, no number is given. Inconclusive results (about 5%) are left out. The call rests on the fitted dose curve; in most records, active means well fitted cell-killing curve with a large enough effect; inconclusive means small, poorly fitted or top-dose-only effect; inactive means no such curve, though single readings can be large or run the other way. This excerpt belongs to a sample that is enriched for actives.
Potency means the concentration at half of the fitted maximal effect.

The nature of this experiment: qHTS Screen for Compounds that Selectively Target Cancer Cells with p53 Mutations: Cytotoxicity of p53ts Cells at the Nonpermissive Temperature. Further: nearly all actives have a fitted effect of over 55% in size. Particulars: H1299-p53A138V viability at 39C, ATP luminescence, 24 h; series mostly up to 46.1 µM. An excerpt:
NIH Chemical Genomics Center [NCGC] NIH Molecular Libraries Screening Centers Network [MLSCN] MLSCN Grant: 1 X01 MH079844-01 Assay Submitter (PI): Dr. SUN, YI, University of Michigan NCGC Assay Overview: Synthetic Lethal Screen for Compounds to Kill Cancer Cells with p53 Mutation. Tumor suppressor gene p53 serves as a major cellular barrier against tumorigenesis. […] The goal of this screening is to identify small molecule probes that selectively kill cancer cells with mutations in p53. This screening was carried out using two lines of H1299 lung cancer cells. The H1299-p53 A138V line express a temperature sensitive p53 mutant (p53ts) in which the mutant p53 protein (A138V) is in the mutant confirmation when grown at 39C (the nonpermissive temperature) and in the wild type conformation when grown at 32C (the permissive temperature). A H1299-neo line (p53 null) grown at both 39C and 32C were used as counter-screens to filter out false positive associated with temperature shifting. The small molecular compounds that selectively target mutant p53-containing cancer cells were selected as candidate probes for further study. A cytotoxicity assay based on the measurement of ATP contents in cells was used in this screen. Concentration-responses of all the compounds in the library collection were determined in qHTS using the cell lines and temperature conditions as above.
NCGC Assay Protocol Summary: Both the H1299-p53A138V and H1299-neo cell lines were provided by Dr.Yi Sun, a PI at the University Michigan. The cells were maintained and cultured at 37C. The resuspended frozen cells were used to plate the cells in the 1536-well assay plates at a density of 600 cells per well in 5 ul medium. The assay plates with the cells were incubated at 37C for 16 to 30 hours before the experiments. The library compounds in DMSO solution were added to the cells in assay plates and incubated 24 hours at 39C (for mutant p53 conformation) or 32C (for normal p53 conformation as control). An ATP_lite assay kit (PerkinElmer) was used to determine the cell viability. Tomaxifen (100uM) was used as the positive control for cell killing. Data were normalized to the controls for basal activity (DMSO only) and 100% killing (100uM tamoxifen). AC50 values were determined from concentration-response data modeled with the standard Hill equation. P53 assay protocol: 1. Reagent; 5 uL H1299-p53A138V or H1299-neo cell cells/well 2. Time; overnight; 37C incubation 3. Compounds; 23 nL; 5.9 nM to 46 uM 4. Controls; 23 nL; Tamoxifen 100 uM 5. Time; 24 hr; 39C incubation 6. Reagent; 3 uL; ATP_Lite reagent 7. Time; 20 min; Room Temperature 8. Detection; Luminescence; Viewlux plate reader Keywords: p53, synthetic lethal, cancer, cell viability, cytotoxicity, H1299 cell line, luminescence, MLSMR, MLSCN, NIH Roadmap, qHTS, NCGC
A general note: qHTS replaces the single test concentration by a dilution series.
With `CCCCN1C2CCC1CC(OC(c1ccc(F)cc1)c1ccc(F)cc1)C2` (stereo not given), the Potency was 12.6 µM (active).
On the same count and under the same terms, next, `CN1C2CC3CC1C(O3)C2O` (stereo not given): “inactive”.
With `C[C@]12CC[C@H](O)C[C@@H]1CC[C@H]1[C@H]2CC[C@]2(C)C(=O)CC[C@@H]12`, the Potency result was “inactive”.
For `CCN(CC)CCn1ncc2c(N)ncnc21`, the activity change, negative = cell killing was -0.868% [at 9.22 µM] (inactive).
For `C[C@@]12CCC3C(CC[C@@H]4CC(O)CC[C@@]34C)C1CCC2O` (stereo not given in full), the Potency result is “inactive”.
`COc1cc(C(c2c(O)c3ccccc3oc2=O)c2c(C)n(C)n(-c3ccccc3)c2=O)ccc1O` (stereo not given): the Potency result was “inactive”.
On the same count and under the same terms, next, `CC(C)(c1ccc(OC[C@@H]2CO2)cc1)c1ccc(OC[C@H]2CO2)cc1`: 12.6 µM (active); `Cc1cccc(Cn2cccc(C(=O)Nc3ccc4c(c3)OCCO4)c2=O)c1`: “inactive”.
Consider `O=C(NC(c1ccc(Cl)cc1)P(=O)(Oc1ccccc1)Oc1ccccc1)OCc1ccccc1` (stereo not given), for which the Potency result is “inactive”.
On the same count and under the same terms, next, `CC(C)Oc1ccc(NC(=O)c2cc3ccccc3o2)cc1`: 6.31 µM (active).
The same measure, in the same setting: to `Cn1c(O)c(C=NCCN2CCNCC2)c(=O)n(C)c1=O` belongs “inactive”; to `C[C@@]1([C@@H](NP(=O)(c2ccccc2)c2ccccc2)c2ccccc2)C[C@H]1CCO`, “inactive”.
Still for that read-out and setting: to `CC[C@@H]1CN2CC[C@@H]1C[C@H]2[C@H](O)c1ccnc2ccc(OC)cc12` belongs “inactive”.
With `CC(C)(O)/C=C\C(=O)[C@](C)(O)[C@H]1[C@H](O)C[C@]2(C)[C@@H]3CC=C4[C@@H](C=C(O)C(=O)C4(C)C)[C@]3(C)C(=O)C[C@@]12C`, the activity change, negative = cell killing was -1.33% [at 9.22 µM] (inactive).
For the compound `Cc1ccc(-n2c(/C=C/c3cccc(C(F)(F)F)c3)nc3ccccc3c2=O)cc1`, the Potency result is “inactive”.
On the same count and under the same terms, to `COc1ccc(NC(=O)Nc2cccc3cccnc23)cc1` belongs 15.8 µM (active); to `CCN1C[C@]2(C)CC[C@H](O)[C@@]34[C@@H]5CC6[C@@H](OC)C[C@@](O)([C@@H]5[C@@H]6O)[C@H](C[C@@H]23)[C@H]14`, “inactive”; to `C=CCSSCC=C`, “inactive”.
As for `CC[C@@](O)(C(=O)O)c1cc2n(c(=O)c1CO)Cc1cc3ccccc3nc1-2`, the activity change, negative = cell killing is 11.1% [at 9.22 µM] (inactive).
Turning to `Fc1ccc(C(OCCN2CCN(C/C=C\c3ccccc3)CC2)c2ccc(F)cc2)cc1`, the Potency is 31.6 µM (active).
The same measure, in the same setting: to `COc1cc2c(cc1OC)[C@@H]1C(=O)c3ccc(O)c(CC=C(C)C)c3OC1CO2` (stereo not given in full) belongs “inactive”; to `Cc1ccc(N2C(=O)NC(=O)C(CCc3ccncc3)(Cc3cccc(Cl)c3Cl)C2=O)cc1` (stereo not given), “inactive”.
Same read-out and setting: next, `CCC(C)C(=O)O[C@@H]1C[C@@]2(C)C(c3ccoc3)OC(=O)CC23OC2(C)O[C@@]14[C@@]1(C)C(CC(=O)OC)C5(C)CC1(O)C(O)(C5OC(=O)C1(C)OC1C)C(OC(C)=O)[C@@]34O2` (stereo not given in full): “inactive”; `CCN(CC)c1ccc(C2C(C(N)=O)=C(C)Nc3nc(SCc4ccccc4)nn32)cc1` (stereo not given): “inactive”.
Same read-out and setting: next, `Cc1nnc(NC(=O)c2cccn(Cc3cccc(F)c3)c2=O)s1`: “inactive”; `Clc1ccc(C(c2ccc(Cl)cc2)n2cc[n+](C[C@@H](OCc3ccc(Cl)cc3Cl)c3ccc(Cl)cc3Cl)c2)cc1`: 15.8 µM (active).
`NCCc1c[nH]c2ccc(O)cc12`: the Potency result was “inactive”.
Still for that read-out and setting: next, `Cn1cc(/C=C/c2nc3ccccc3c(=O)n2-c2ccccc2)c2ccccc21`: “inactive”; `N#Cc1c(Cl)c(Cl)c(Cl)c(C#N)c1Cl`: 6.31 µM (active).
Same read-out and setting: next, `COc1ccc(C2Oc3c(I)c(OC)cc(OC)c3CC2O)cc1OC` (stereo not given): “inactive”; `CC(=O)OC1C2CCC3C1(CC(O)[C@@]1(O)[C@@H](CC(O)C1(C)C)[C@]3(C)O)C[C@@]2(C)O` (stereo not given in full): “inactive”.
The same measure, in the same setting: to `CN(C)C(=O)Oc1cc(OC(=O)N(C)C)cc(C(O)CNC(C)(C)C)c1` (stereo not given) belongs “inactive”; to `Clc1ccc([C@@H]2C[C@H]3CC[C@@H]2N3)cn1`, “inactive”; to `CC1=CC(=O)C2=C(C)C[C@H](O)[C@H]3[C@H](C)C(=O)O[C@@H]3C12` (stereo not given in full), “inactive”.
Consider `O=C1C2CCN(CC2)C1(CO)CO`, for which the Potency result was “inactive”.
Turning to `O=C(N/N=C/c1c(O)n(Cc2ccccc2)c(=O)[nH]c1=O)c1ccccc1`, the Potency result was “inactive”.
In the case of `O=C(Nc1ccc(Cl)cc1C(=O)c1ccccc1)c1cc(Cl)cc(Cl)c1`, the Potency entry was “inactive”.
On the same count and under the same terms, next, `CC(C)(Cc1c[nH]c2ccc(Cl)cc12)NCCOc1ccccc1OCC1CC1`: 25.1 µM (active).
Still for that read-out and setting: to `c1csc(CN2CC3(CCNCC3)C2)n1` belongs “inactive”; to `C/C(=C\C=C/[C@@H](C)C(=O)O)[C@H]1CN[C@H](C(=O)O)[C@@H]1CC(=O)O`, “inactive”.
